GRIN3A LBD mod: NR3A (human) ligand-binding domain modulation | NR3A LBD differential scanning fluorimetry, Tm shift; 0% = protein alone, 100% = glycine-bound protein | Tm shift relative to glycine control, % at 25 µM | 340,000 tested, 2.5% active | AID 1259313;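 active = melting temperature shift of at least 10% of the positive control shift, at one fixed dose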
EBNA-1 inh: blocks EBNA-1 binding to DNA. 300,000 tested, 0.34% active. EBNA-1 DNA binding, fluorescence polarization. inhibition, % at 14.8 µM; in the data active = inhibition above about 28%
Rpn11 inh: inhibitors of human proteasome Rpn11; inhibition, % at 20 µM; 360,000 tested, 0.59% active; human 26S proteasome, Ub4-pepOG fluorescence polarization; 20S core pre-blocked with epoxomicin;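 active = inhibition at 20 µM, scaled to each plate's controls, above about 33%, limit read from the data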
dFosB activator: mouse delta FosB homodimer activation; purified delta FosB, TAMRA-CDK5 oligo fluorescence polarization; percent of positive-control signal above neutral wells; activation, % at 25 µM; 340,000 tested, 0.99% active;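 active = mean activation above about 17%, with every replicate also reaching it, limit read from the data, passing the limit was not always enough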
Target sequence (P13346 whole entry, looked up): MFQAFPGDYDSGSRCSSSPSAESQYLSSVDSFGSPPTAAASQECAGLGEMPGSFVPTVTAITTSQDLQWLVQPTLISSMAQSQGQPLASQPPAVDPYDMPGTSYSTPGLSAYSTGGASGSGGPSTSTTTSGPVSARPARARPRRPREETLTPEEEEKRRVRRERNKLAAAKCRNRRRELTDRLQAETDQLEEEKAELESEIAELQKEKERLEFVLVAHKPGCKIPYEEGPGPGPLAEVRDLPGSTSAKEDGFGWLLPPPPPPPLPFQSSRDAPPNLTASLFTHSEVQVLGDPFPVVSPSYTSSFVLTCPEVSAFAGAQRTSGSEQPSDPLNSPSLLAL
ZTA DNA inh: blocks Epstein-Barr virus ZTA, an EBNA-1 counter-screen; P03206; ZTA-DNA binding, fluorescence polarization; inhibition, % at 11 µM; 320,000 tested, 0.15% active; AID 2234; in the data active = inhibition above about 33%
Target sequence (P03206 whole entry, looked up): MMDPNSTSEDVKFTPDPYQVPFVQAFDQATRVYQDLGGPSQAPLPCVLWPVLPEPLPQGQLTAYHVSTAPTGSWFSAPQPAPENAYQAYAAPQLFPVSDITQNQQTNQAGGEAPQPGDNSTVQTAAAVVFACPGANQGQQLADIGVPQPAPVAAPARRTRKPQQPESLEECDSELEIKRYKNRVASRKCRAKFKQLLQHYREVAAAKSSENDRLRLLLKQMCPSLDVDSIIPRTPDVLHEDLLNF
TPT1 inhibitor: blocks Candida albicans tRNA 2'-phosphotransferase; recombinant caTPT1, FP RNA substrate dephosphorylation; inhibition, % at 5 µM; 300,000 tested, 0.81% active; AID 1962;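 active = inhibition above the mean of all tested compounds plus 3 SD, set per screening campaign, cut at about 24% in these data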
Hits are given with their value; n = inactive; x = no result shown; ! = not active in a repeat. Rows were chosen to be rich in hits. Some 4.5% of all compounds tested hit in one or more screens of this group.

SMILES	GRIN3A LBD mod	EBNA-1 inh	Rpn11 inh	dFosB activator	ZTA DNA inh	TPT1 inhibitor
Cc1cc(OCC#N)nc(N)n1	n	n	n	n	n	n
COc1ccc(NCC(=O)N/N=C/c2cc([N+](=O)[O-])ccc2N2CCCC2)cc1	n	n	n	n	n	n
O=C(NNC(=O)c1ccncc1)Nc1ccc(N=Nc2ccccc2)cc1	21	x	n	n	x	x
O=C(CCCc1ccccn1)c1ccc(-c2ccccc2)cc1	n	x	n	n	x	x
O=C(CN1C(=O)S/C(=C\c2ccc(O)cc2)C1=O)c1ccccc1	10	n	n	n	n	n
Nc1ccccc1Nc1cccc(C(F)(F)F)c1	n	n	n	n	n	n
COc1ccccc1-c1ccc(Nc2cccc(C(F)(F)F)c2)nn1	n	n	n	n	n	n
COc1cccc(/C=C/C(=O)NCc2cn3cc(Cl)ccc3n2)c1	n	n	n	17	n	n
O=c1[nH]c(/C=C2\C=Nc3ccccc32)c(O)n1Cc1ccccc1F	10	n	n	n	n	n
O=C(COc1ccccc1[N+](=O)[O-])Nc1ccc2c(c1)OCO2	n	n	n	n	n	n
CC1(C)Cc2c(C#N)c(SCCC#N)nc(N3CCOCC3)c2CO1	n	x	n	n	x	x
O=C(NNC(=O)c1csc(N2CCOCC2)n1)c1ccc(=O)[nH]c1	n	x	n	n	n	x
O=C(Nc1ccc2c(c1)OCO2)c1cccc(Cl)c1	n	n	n	n	n	n
CN(CC(=O)Nc1ccc2c(c1)OCO2)CC(=O)Nc1ccc(F)c(F)c1F	n	x	n	n	x	x
Cc1ccc(NC(=O)CCC(=O)NNC(=S)Nc2ccccc2)c(C)c1	n	n	n	n	n	n
COc1ccc(-n2ncc3c2CC(C)(C)CC3NC(=O)CCCN2CCCC2=O)cc1 (stereo not given)	n	n	n	n	n	n
O=C(Nc1ccccc1)c1ccc(NC(=O)C2CC2)cc1	15.9	n	n	n	n	n
Cc1ccc2oc(-c3cccc(NC(=O)/C=C/c4cccc([N+](=O)[O-])c4)c3C)nc2c1	17	28	n	n	n	n
COc1ccc(/C=C2\SC(=S)N(CCC(=O)NCCc3ccc(O)cc3)C2=O)cc1	15	n	n	38	n	n
CCc1nc2c(OCc3ccccc3)cccn2c1N(C)C(=O)C(C)C	x	x	n	x	x	x
COc1ccc(NC(=S)Nc2ccccc2)c(OC)c1	n	n	n	n	n	n
CC(=O)c1cccc(Nc2nc(-c3cccnc3)cs2)c1	n	x	n	n	x	x
NC(=O)c1ccc(NC(=O)CSc2nnc(-c3ccccn3)n2N)cc1	n	n	n	n	n	n
N#Cc1c(-c2ccccc2)nc(-c2ccccc2)nc1N1CCOCC1	n	n	n	n	n	n
Cc1ccc(C(C(=O)NC2CCCC2)N(C(=O)c2csnn2)c2ccccc2)o1 (stereo not given)	n	n	n	n	n	n
SMILES	GRIN3A LBD mod	EBNA-1 inh	Rpn11 inh	dFosB activator	ZTA DNA inh	TPT1 inhibitor
CCOC(=O)C1=C(C)NC(=S)NC1c1ccc(OCC(=O)N2CCCCCC2)cc1 (stereo not given)	n	n	n	n	n	n
Oc1c(Cl)cc(Cl)cc1/C=N/NC(=S)NC1CC2C=CC1C2 (stereo not given)	12	n	n	n	n	n
Cc1ccc(C(C)C)c(OCc2ccc(C(=O)N/N=C/c3ccc(O)cc3O)cc2)c1	26	n	n	n	n	n
CC1C(=O)N(c2ccc(S(=O)(=O)N(C)C)cc2)C1(/C=C/c1ccccc1)C(=O)NC1CCCC1 (stereo not given)	28	n	n	n	n	n
Nc1nnc(SCC(=O)Nc2ccc(S(=O)(=O)N3CCOCC3)cc2)s1	n	n	n	n	n	n
O=C(CNC(=O)c1ccc(Cl)cc1Cl)OCN1C(=O)c2ccccc2C1=O	n	n	n	n	n	n
COc1cccc(CNC(=O)c2ccc(NC(=O)C3=CSCCO3)cc2)c1	n	n	n	n	n	n
Cc1occc1C(=O)NNC(=O)c1ccc(Br)o1	n	n	n	n	n	n
CCCc1c(C(=O)N/N=C/c2ccc(OC)c(OCc3ccccc3)c2)nnn1-c1nonc1N	37.1	n	n	n	n	n
O=C(Cc1ccccc1)Nc1ccc(C(=O)Nc2ccc(O)cc2)cc1	35.2	n	n	n	n	n
CCCCn1c(N)c(N(CCOC)C(=O)c2c(C)noc2C)c(=O)[nH]c1=O	n	n	n	n	n	n
N#Cc1c2nc3ccccc3nc2n2cc(NC(=O)c3ccc(F)cc3)ccc12	n	x	n	n	x	x
Cc1ccc(S(=O)(=O)N2CCN(C(=O)C3=COCCO3)CC2)cc1C	n	n	n	n	n	n
Oc1ccc2ccccc2c1/C=N/Nc1nnc(-c2ncc[nH]2)c2ccccc12	21.3	n	n	n	n	n
N#C/C(=C/c1cn[nH]c1-c1ccc(Br)cc1)C(=O)O	n	n	n	n	n	n
O=C(Nc1ccc(Nc2ccccc2)cc1)c1ccc(Cl)cc1	31.9	n	n	n	n	n
O=C(NC(=S)Nc1ccccc1Br)C1CCCCC1	13	x	n	n	x	x
Cc1ccc(NC(=S)N2CCOCC2)c(C)c1	16.2	n	n	n	n	n
CC(C)(C)c1cc(C(=O)N/N=C/c2ccncc2)n[nH]1	468	n	n	n	n	n
C/C(=N\Nc1cc(-c2ccccc2)nc(-c2ccccc2)n1)c1ccc(O)c(C)c1	28	n	n	n	n	n
Cc1ccc(Oc2cc(NC(=O)CCCn3nc([N+](=O)[O-])cc3C)cc([N+](=O)[O-])c2)cc1	10	n	n	n	n	n
CCCCCn1c(CN2CCN(c3cc(Cl)ccc3C)CC2)nc2c1c(=O)[nH]c(=O)n2C	24.5	n	n	n	n	n
Cc1ccc(NC(=S)N2CCCCC2)cc1C	n	n	n	n	n	n
CC1CCCCC1NC(=O)C1CCC(CNS(=O)(=O)c2cccc3cccnc23)CC1 (stereo not given)	n	n	n	n	n	n
NC(=S)N/N=C/c1c[nH]c2ccc(OCc3ccccc3)cc12	10	n	n	n	n	n
O=C(Nc1cccc(C(F)(F)F)c1)C(Sc1ncnc2ccccc12)c1ccccc1 (stereo not given)	17.5	n	n	n	n	n
CC(C)C(=O)Nc1nnc(SCC(=O)Nc2ccc3c(c2)OCO3)s1	36	n	n	n	n	n
Cc1cc(C)cc(N(C(=O)CNC(=O)c2ccco2)C(C(=O)NC2CCCCC2)c2cccnc2)c1 (stereo not given)	n	n	n	n	n	n
